# Bioassay records as filed in PubChem BioAssay.
# NS1 function inh: influenza NS1 inhibition; 0.4% of 270,000 active; Potency, µM (series often up to 46.1 µM); AID 2326; calls by dose curve; further: actives are rising curves; nearly all actives have a fitted effect of over 50% in size
#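 In this qHTS, NS1 from influenza A is expressed in budding yeast, where it slows growth. Cells are switched from glucose to 2% galactose medium (pH 6.0, -URA), treated with compound, and growth recovery is read at OD600.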
# Giardia FBPA inh: inhibitors of Giardia lamblia fructose-1,6-bisphosphate aldolase; purified Giardia FBPA; A8B2U2; Potency, µM (doses to about 59.6 µM), hits mostly inhibitors; 0.71% of 290,000 active; further: nearly all actives have a fitted effect of over 55% in size
# Target sequence (A8B2U2 whole entry, looked up): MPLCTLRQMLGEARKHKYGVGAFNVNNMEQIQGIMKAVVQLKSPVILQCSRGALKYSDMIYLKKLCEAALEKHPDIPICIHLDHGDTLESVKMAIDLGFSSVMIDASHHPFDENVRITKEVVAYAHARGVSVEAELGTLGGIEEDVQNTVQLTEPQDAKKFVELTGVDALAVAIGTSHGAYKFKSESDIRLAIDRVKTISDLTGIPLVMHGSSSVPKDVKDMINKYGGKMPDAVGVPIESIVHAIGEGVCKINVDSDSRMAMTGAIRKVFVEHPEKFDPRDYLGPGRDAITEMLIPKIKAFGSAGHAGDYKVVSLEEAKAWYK
#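 Giardia FBPA (40 nM reagent) was preincubated 10 min at RT with compound (up to 57.5 uM final), then substrate plus GAPDH/TPI/NAD/arsenate coupling system with diaphorase/resazurin was added; resorufin fluorescence (525/598 nm) was read after 20 min.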
# TbPYK inhibitor: T. brucei pyruvate kinase inhibition; TbPYK enzyme, Kinase-Glo Plus ATP luminescence, 45 min; Potency, µM (series often up to 76.8 µM), hits mostly inhibitors; 0.12% of 410,000 active; AID 624173; further: nearly all actives have a fitted effect of over 50% in size
#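 Assay buffer: 50 mM TEA pH 7.2, 100 mM KCl, 10 mM MgCl2, 0.05% BSA, 0.01% Tween-20. Pyruvate kinase from T. brucei plus substrate met compound, then ADP (130 uM final). Luminescence was read post 45 min RT.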
# LmPK inh: blocks Leishmania mexicana pyruvate kinase activity; Q27686; purified LmPK, Kinase-Glo ATP luminescence, 1 h; Potency, µM (series often up to 57.5 µM), hits mostly inhibitors; 0.37% of 290,000 active; AID 1721
#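 In 50 mM imidazole pH 7.2 with 7 mM MgCl2, LmPK (0.1 nM) turned over PEP (0.5 mM) and ADP (0.1 mM) for 1 h at room temperature. Luciferase read-out of ATP.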
# AMA1 RON2 block: inhibitors of Plasmodium falciparum AMA1-RON2 interaction. Potency, µM (top dose mostly 58.2 µM), usual class: inhibitors. AlphaScreen AMA1-biotinylated RON2 peptide binding. 0.2% of 360,000 active; further: nearly all actives have a fitted effect of over 45% in size
#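 AMA1 (3D7) with his tag at 25 nM final met compounds first, then biotinylated RON2 peptide at 25 nM; detection used donor plus acceptor beads, 10 µg/mL apiece, read by AlphaScreen after 30 min at room temperature.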
# NS1 inh valid: validation of influenza NS1 protein function inhibitors; 1,400 tested, under 10 active; shares compounds with NS1 function inh; activity change, negative = inhibition, % at 32.9 µM; influenza NS1 function cell assay, 15-point titration; calls by dose curve
# Hits are given with their value; 0 = inactive; ? = inconclusive; - = no result shown; [ ] = another dose, or the depositor's remark. Only some compounds are listed: those with a hit (about 1.2% of all), similar ones and a draw of the others. Unless noted, the call rests on the fitted dose curve; in most records, active means well fitted curve in the direction sought with a large enough effect; inconclusive means small, poorly fitted or top-dose-only effect, or another doubt; inactive means no such curve, though single readings can be large; an effect the other way counts as inactive or inconclusive.
SMILES,NS1 function inh,Giardia FBPA inh,TbPYK inhibitor,LmPK inh,AMA1 RON2 block,NS1 inh valid
CCCCCCN(C(=O)CCCCCN1C(=O)NC(c2ccc(-c3ccccc3)cc2)C(C(=O)OCc2ccccc2)=C1C)C(C(=O)NCCCC)c1ccc(OCC(=O)OC)c(C(=O)OC)c1 (stereo unspecified),11µM,0,-,0,-,0
CCN(CC)CCn1c(-c2ccccc2)nc2c(NCCO)nc(C)nc21,-,0,-,-,-,-
CN[C@@H]1[C@H](O[C@@H]2O[C@H](C)[C@@](O)(CO)[C@H]2O[C@H]2[C@H](O)[C@H](O)[C@H](N=C(N)N)[C@@H](O)[C@@H]2N=C(N)N)O[C@@H](CO)[C@H](O)[C@H]1O,-,0,-,-,-,-
CCC=CC[C@H]1C(=O)CC[C@@H]1CC(=O)OC,-,-,0,-,-,-
O=C(O)CSc1cnc2ccccc2n1,16µM,0,0,0,0,0
Cc1c(/C=N/NC(=O)c2ccc(O)cc2)c2ccccn2c1C(=O)c1ccc(F)cc1,8.9µM,0,0,0,0[2.32 µM],0
COc1ccc(C2CC(c3cccs3)=NN2c2ccc(C=O)cc2)cc1 (stereo unspecified),11µM,0,0,0,0,0
O=C(Cn1c(NCCO)nc2ccccc21)NCCc1ccc(F)cc1,1µM,0,0,0,0,0
COC(=O)[C@@H]1C[C@H]2CC[C@H](O)C[C@H]2N1Cc1c(F)cccc1Cl,-,0,-,-,-,-
CC(=O)CC(=O)Nc1cccc2c1CCCC2,0,0,0,0,0,-
CC(Sc1nc(N)cc(=O)[nH]1)C(=O)Nc1cccc(Cl)c1 (stereo unspecified),10µM,0,0,0,0,0
COc1ccc(NS(=O)(=O)c2ccc(N3CCCC3)c(NC(=S)Nc3ccc(SC(F)F)cc3)c2)cc1,8.9µM,0,0,0,0,?
O=C1O[C@H]2[C@@H](OC(O)[C@@H]2O)[C@H]1O (stereo partly specified),-,-,0,-,-,-
Cc1cccc2sc(NNC(=O)c3ccc(S(=O)(=O)N4CCc5ccccc5C4)cc3)nc12,13µM,?,?,0,0,?
Nc1cc(=O)[nH]c(SCC(=O)Nc2ccc(Cl)c(Cl)c2)n1,2.5µM,0,0,0,0,0
COc1cccc(/C=N/c2oc(-c3ccccc3)cc2C#N)c1O,0,0,0,0,0,-
Cc1ccc(S(=O)(=O)N2CCC(C(=O)Nc3ccccc3N3CCCCC3)CC2)cc1,5µM,0,0,0,0,0
COC(=O)[C@@H](NC(=O)O[C@@H]1C(=O)c2ccc(OC)cc2O[C@H]1c1ccc2c(c1)OCO2)C(C)C,-,0,-,-,-,-
CC(NCc1ccc(S(N)(=O)=O)cc1)C(=O)N1c2ccccc2CC1C (stereo unspecified),7.9µM,?,0,0,?,0
Cc1ccc(N(CC(=O)NN=C2CCN(C)CC2)S(=O)(=O)c2ccccc2)c(C)c1,4.5µM,0,0,0,0,0
COc1cccc(NS(=O)(=O)c2ccc3[nH]cc(C(=O)NCCC(C)C)c(=O)c3c2)c1,4.5µM,0,0,0,0,0
COc1ccc(Cl)cc1NC(=O)Cn1c(=O)n(Cc2cccs2)c(=O)c2cccnc21,-,-,0,-,-,-
CCCC1=[N+](CC)CCn2c(C)ccc21,0,0,0,0,0,-
COc1nc(C)cnc1NS(=O)(=O)c1cccnc1-c1ccc(-c2nnco2)cc1,-,-,0,-,-,-
OC(c1ccccc1)c1ccncc1 (stereo unspecified),-,-,0,-,0,-
SMILES,NS1 function inh,Giardia FBPA inh,TbPYK inhibitor,LmPK inh,AMA1 RON2 block,NS1 inh valid
COc1ccccc1/C=C1/C(=O)N(c2cc(C)cc(C)c2)C(c2cccc([N+](=O)[O-])c2)S1(=O)=O (stereo unspecified),0,0,0,0,0,-
S=c1[nH]nc(COc2ccc(Cl)cc2)n1-c1ccc(Cl)cc1,0,?,?,0,0,-
O=[N+]([O-])c1ccc(Cl)c(/C=N/N2CCN(Cc3ccccc3Cl)CC2)c1,0,0,0,0,?,-
CCOc1ccc(CCNC(=O)Cc2nn[nH]n2)cc1OCC,?,?,0,0,0,0
CCc1ccc(N=C2NC(=O)/C(=C/c3ccc(OCC(=O)O)c(OC)c3)S2)cc1,11µM,0,0,0,0,0
C[C@]12Cc3cn4c(nc3C=C1CCC1C2CC[C@@]2(C)[C@H]1CC[C@@]2(O)C#N)nc1ccccc14 (stereo partly specified),39.8µM,0,-,-,-,?
C/C(N)=C(/C#N)C(=O)CSc1n[nH]c(-c2ccccc2Br)n1,4µM,0,0,0,0,0
Cc1ccc(O)c(CO)n1,0,0,0,0,0,-
CCCCS(=O)(=O)c1oc(-c2cccs2)nc1S(=O)(=O)c1ccc(F)cc1,-,-,0,-,-,-
CCOc1ccc(N=C(C)Nc2ccc(OCC)cc2)cc1,-,-,0,-,-,-
COCCNC(=O)c1onc(CCl)c1C(=O)OC,0,0,0,0,0,-
COc1ccc(OC(C)C(=O)NCc2nc(-c3cccc(C)c3)no2)cc1 (stereo unspecified),-,-,0,-,-,-
CCC12C(=O)C(CC)(C(c3ccccc3)=C1c1ccccc1)[C@@H]1C(=O)N(c3ccc(C)cc3)C(=O)C12 (stereo partly specified),0,0,0,0,0,-
O=C1CCCC/C1=C\Nc1ccc(O)cc1,?,?,0,0,0,0
CCOC(=O)N1CCN(S(=O)(=O)c2ccc(C(=O)NNc3nc4ccc(Cl)cc4s3)cc2)CC1,7.9µM,0,0,0,0,0
COc1cccc(CN(C(=O)Cc2c[nH]c3ccccc23)C(C(=O)NC2CCCCC2)c2cccs2)c1 (stereo unspecified),7.1µM,0,-,0,0,0
Cc1c(Cl)cccc1NC(=O)C(=O)NCC(c1cccnc1)N1CCN(c2ccccc2)CC1 (stereo unspecified),-,-,0,-,-,-
Cc1cccc(NC(=O)NCc2ccc3c(c2)cc(C)n3C)c1,11µM,?,0,0,0,0
Oc1ccc(Nc2nc(-c3ccc(Cl)cc3)cs2)cc1,-,0,-,-,-,-
CCN(CC)S(=O)(=O)c1ccc(C(=O)NCc2ccc3[nH]c4c(c3c2)CCCC4)cc1,?,0,0,0,0,-
c1ccc(CCNc2nc(-c3ccccc3)cs2)cc1,-,-,0,-,-,-
CCC(=O)Nc1ccc(Cl)c(NC(=S)NC(=O)c2cc3ccccc3o2)c1,?,0,0,0,0,0
O=C(NN=C1CCCC1)c1ccccc1[N+](=O)[O-],?,0,0,0,0,0
COc1ccc(CNC(=O)c2ccc(CN3CCOCC3)cc2)cc1,0,0,0,0,0,-
